TEAD-YAP block – TEAD-YAP interaction inhibition | HEK-TIYL cells, TEAD-Gal4/YAP UAS-luciferase luminescence | inhibition, % at 9.12 µM | 640,000 compounds, 1.4% hits; in the data active = inhibition above about 32%
MITF inh – human MITF inhibition, primary screen; AlphaScreen MITF homodimerization, bead proximity signal; inhibition, % at 2.6 µM; 650,000 compounds, 0.91% hits; AID 1259374; in the data active = inhibition above about 50%
FBW7 activator – human FBW7 E3 ligase activation, primary screen | Q969H0 | AlphaScreen FBW7–phospho-cyclin E peptide binding, activator screen | normalized activity (activation), % at 26.1 µM | 650,000 compounds, 0.13% hits; in the data active = normalized activity above about 1.9%;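 note: purified mutant Fbw7 with reduced substrate affinity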
Target sequence (Q969H0 whole entry, looked up): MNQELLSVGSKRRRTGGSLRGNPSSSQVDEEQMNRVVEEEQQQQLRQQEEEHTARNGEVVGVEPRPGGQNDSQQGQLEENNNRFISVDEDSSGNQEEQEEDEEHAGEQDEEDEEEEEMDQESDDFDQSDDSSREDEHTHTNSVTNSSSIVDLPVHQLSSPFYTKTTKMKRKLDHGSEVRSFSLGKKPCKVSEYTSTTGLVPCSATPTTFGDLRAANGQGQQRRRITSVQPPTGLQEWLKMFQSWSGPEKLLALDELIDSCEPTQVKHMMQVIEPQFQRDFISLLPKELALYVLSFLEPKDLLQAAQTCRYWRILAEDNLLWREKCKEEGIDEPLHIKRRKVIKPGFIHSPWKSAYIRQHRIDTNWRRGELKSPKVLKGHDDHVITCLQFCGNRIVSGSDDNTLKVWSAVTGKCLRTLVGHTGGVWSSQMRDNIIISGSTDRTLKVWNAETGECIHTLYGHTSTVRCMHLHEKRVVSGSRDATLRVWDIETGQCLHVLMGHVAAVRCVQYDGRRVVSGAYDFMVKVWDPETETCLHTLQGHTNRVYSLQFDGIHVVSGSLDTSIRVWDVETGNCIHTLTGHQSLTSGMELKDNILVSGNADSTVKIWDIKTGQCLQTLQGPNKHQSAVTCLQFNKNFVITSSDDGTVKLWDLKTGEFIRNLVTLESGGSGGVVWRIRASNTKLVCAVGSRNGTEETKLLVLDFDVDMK
GPR151 ag – activators of human GPR151; activation, % at 11.2 µM; AID 1508602; 650,000 compounds, 1% hits; PathHunter beta-arrestin GPR151 cells, luminescence; Q8TDV0; in the data active = activation above about 4.9%
Of the large screens only hits and unclear results are named; the others gave an inactive call; ! = not active in a repeat. Shown are actives, neighbours in structure and some others; about 3.5% of the full set was active somewhere.

CCn1c(C2COc3ccc(OC)cc3C2)nc2cc(F)c(-c3ccnc4[nH]ccc34)cc21 (stereo unspecified)	MITF inh 58
O=[N+]([O-])c1ccc(S(=O)(=O)NCCc2cn3ccsc3n2)cc1	none
CCN=C1S/C(=C/c2ccc(-c3ccc(Cl)cc3C(=O)O)o2)C(=O)N1CC	none
NC(=O)c1ccccc1Nc1nc(Nc2ccc(N3CCCC3=O)cc2)ncc1Cl	TEAD-YAP block 78.2
C/C(CN1C(=O)CSC1=O)=N\Nc1ccccc1	none
CC(C)CC(=O)Nc1nc2ccc(S(=O)(=O)N3CCCCC3)cc2s1	TEAD-YAP block 51.9
Cc1cnc(Nc2ccc(-n3ccnc3)cc2)nc1Nc1ccc(N2CCOCC2)cc1	TEAD-YAP block 51
O=C(COc1cc(Cl)c(Cl)cc1Cl)Nc1nccs1	TEAD-YAP block 59
Cn1nnnc1SCC(=O)N1CCC(c2ccccc2)=N1	none
CCn1cc(C(=O)N2CCCC2c2nc(-c3ccncc3)n[nH]2)c(C)n1 (stereo unspecified)	none
O=C(OCc1csc(-c2ccccc2)n1)C1CCN(S(=O)(=O)c2cccs2)CC1	none
COc1ccc(NC(=O)Oc2ccc([N+](=O)[O-])cc2)cc1	none
O=S(=O)(NCc1ccc2c(c1)OCO2)c1ccc(Cc2ccc(S(=O)(=O)NCc3ccc4c(c3)OCO4)cc2)cc1	TEAD-YAP block 38
Cc1cc(C)cc(C(=O)O/N=C(\N)c2ccc([N+](=O)[O-])cc2)c1	none
Cc1ccc(NC(=O)CC2SC(N)=NC2=O)cc1 (stereo unspecified)	none
Cc1cc(C)n(CCNC2CCN(c3cccc(NC(=O)CC4CCCC4)c3)CC2)n1	TEAD-YAP block 42
CC(=O)NC(c1ccc(C(C)C)cc1)c1ccc2cccnc2c1O (stereo unspecified)	TEAD-YAP block 83
CCSc1nc(N)c(C#N)c(CC)c1C#N	none
Cc1ccc(NC(=O)CN(c2ccccc2)S(=O)(=O)c2ccccc2[N+](=O)[O-])cc1C	none
CCCNc1nc(Nc2nccc3ccccc23)nc2nc[nH]c12	none
COc1cc(/C=C2\N=C(c3ccccc3)NNC2=O)cc(OC)c1OC	TEAD-YAP block 49
Cc1ccc2[nH]c(=O)c(CN(CCO)S(=O)(=O)c3cccc4nsnc34)cc2c1	TEAD-YAP block 48.1
COc1ccc(-c2cc3nc4c(c(N5CCC(O)CC5)n3n2)CCCC4)cc1	TEAD-YAP block 37.8
COc1cccc(CN2CCc3nc(-c4ccccn4)nc(N4CCCC4)c3C2)c1	TEAD-YAP block 41
CC(=O)NC(=S)NNC(=O)c1ccccc1OCc1ccccc1	TEAD-YAP block 63
COc1ccc(CNC(=O)c2cc3nc(-c4ccccc4)cc(C(F)(F)F)n3n2)cc1	none
O=C(O)c1ccc([N+](=O)[O-])cc1NC(=O)c1cccc2ccccc12	none
O=C(c1ccc(OCc2ccccc2)cc1)N1CCCC1	TEAD-YAP block 84.4
Nn1c(SCC(=O)NC2CCCc3ccccc32)nnc1C(F)(F)F (stereo unspecified)	TEAD-YAP block 34.3
COc1cc(/C=C2\C(=O)ON=C2C)cc(Br)c1O	MITF inh 81
O=C(CCNC(=O)c1ccccc1)N=Nc1c(O)[nH]c2c([N+](=O)[O-])cc([N+](=O)[O-])cc12	none
Cc1cc(-c2cccc3[nH]c(C(F)(F)F)nc23)nn1C(=O)c1ccncc1	TEAD-YAP block 34
CCOc1ccc2ccccc2c1C(=O)NCc1cccs1	none
CCOc1ccc(NC2=C(N3CCOCC3)C(=O)c3ccccc3C2=O)cc1	MITF inh 53.8
O=C1Nc2cccc3cc(S(=O)(=O)Nc4ccccc4Cl)cc1c23	none
CC(C)(C)Nc1ncnc2c1cnn2-c1ccccc1	TEAD-YAP block 45
CCOc1ccccc1CN1CCN(Cc2cc(=O)c3ccccc3[nH]2)CC1CCO (stereo unspecified)	TEAD-YAP block 47.9
Cc1ccc(S(=O)(=O)NC(=O)c2cccc(Br)c2)cc1	none
OCCCNc1ccc2ncc(-c3ccc4c(c3)OCO4)n2n1	TEAD-YAP block 61.0
COc1ccc(NC(=O)C(C(C)C)N2C(=O)c3ccccc3C2=O)cc1Cl (stereo unspecified)	none
COc1ccc(O)c(/C=N/NC(=O)c2ccc(NC(=O)c3ccccc3Cl)cc2)c1	TEAD-YAP block 34
CCN1C=C/C(=C/c2cccc[n+]2C)c2ccccc21	TEAD-YAP block 82
Cc1ccc(-c2cc3c(nn2)-c2ccccc2C3=O)cc1	TEAD-YAP block 81.3
CN(C)S(=O)(=O)Nc1ccc(N2CCC(NCCn3cccn3)CC2)cc1	none
CC(C)CC(=O)NS(=O)(=O)c1ccc(NC(=O)c2ccc(Cl)cc2)cc1	none
Cc1c(C(=O)OCC(=O)c2ccc(Cl)cc2)cccc1[N+](=O)[O-]	none
Cc1ccc2c(c1)-c1c(cnn1CC(=O)Nc1ccc3c(C)cc(=O)oc3c1)CO2	TEAD-YAP block 49.5
Cc1ccnc(SCc2cc(=O)c(OC(=O)COc3ccccc3F)co2)n1	none
O=C(Oc1cccnc1)c1ccco1	none
Cc1ccc(/C=C2\SC(=S)N(CCCC(=O)O)C2=O)cc1	TEAD-YAP block 91.6
N#Cc1cc2cc3c(cc2nc1SCC(=O)NCc1ccc2c(c1)OCO2)OCCO3	TEAD-YAP block 50
CCCC1NC(=S)N(C2CCCCC2)C1=O (stereo unspecified)	none
